Assay outcomes: PubChem, The Scripps Research Institute Molecular Screening Center
The list is not random: actives were taken first. Their share in the collection is about 4.2%.
DAX1 StAR inh – inhibitors of DAX1 repression of SF-1 activated StAR promoter; HEK293T StAR-luciferase reporter, SF-1/DAX-1 repression relief; AID 652010; 370,000 compounds, 1.1% hits; inhibition, % at 6.8 µM;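 active means inhibition above the mean over all tested compounds plus 3 SD, cut at about 3.6% in these data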;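 further: 0% = DAX-1 cells with DMSO and 100% = cells lacking DAX-1 with DMSO; higher inhibition means more luminescence from relief of DAX-1 repression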
hgDAF12 agonist – hgDAF-12 agonism, primary luciferase screen; HEK293 GAL4-hgDAF12 UAS-luciferase reporter, agonist luminescence; normalized to butyrate control; AID 687014; 370,000 compounds, 1.8% hits; activation, % at 6.8 µM;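 active means activation above a cutoff set at the mean of all screened compounds plus 3 SD, cut at about 10% in these data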;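 further: 0% = DMSO wells and 100% = sodium butyrate wells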
hcDAF12 agonist – activators of H. contortus DAF-12 nuclear receptor. HEK293 hcDAF-12 lit1-tk-luc reporter, luminescence; 0% DMSO, 100% Δ7-dafachronic acid. AID 652067. activation, % at 6.8 µM. 370,000 compounds, 1.4% hits;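 active means activation above the mean of all tested compounds plus 3 SD, cut at about 5.5% in these data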;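 further: 100% = response to 3 µM Δ7-dafachronic acid high control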
ssDAF-12 act – activators of S. stercoralis DAF-12 nuclear receptor; HEK293 ssDAF-12/GRIP1 lit1-tk-luc reporter, luminescence; % of 3 µM dafachronic acid response; 370,000 compounds, 1% hits; AID 652126; activation, % at 6.8 µM;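 active means activation above the mean over all tested compounds plus 3 SD, cut at about 0.9% in these data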;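 further: 0% = DMSO-only wells and 100% = 3 µM delta7-dafachronic acid wells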
SMARCA2 activ – increases SMARCA2 function in MMTV reporter cells | MG213 cells, MMTV-luciferase reporter, dexamethasone, overnight | activation, % at 9.1 µM | 370,000 compounds, 1% hits | AID 652017; in the data active means activation above about 7.8%;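 further: 0% = vehicle wells and 100% = reference activator wells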
Starred values were filed as active, the others as inactive; · = no result shown.

SMILES	DAX1 StAR inh	hgDAF12 agonist	hcDAF12 agonist	ssDAF-12 act	SMARCA2 activ
Cc1ccccc1C1=CC(=O)CC(C)(C)C1=O	0.1	0.8	-0.2	-1.2	0.1
O=C(OCc1cn(Cc2ccccc2)nn1)N1CCOCC1	0.1	1.6	-2.1	-1.1	2.3
Nn1c(SCc2cccc3ccccc23)nnc1-c1cc(-c2ccc(Cl)cc2)n[nH]1	-1.2	1.6	-3.0	-1.6	-7.3
COc1cc(C2C(C(C)=O)=C(O)C(=O)N2CCc2c[nH]c3ccccc23)ccc1O (stereo not drawn)	1.2	2.3	-0.5	0.2	-4.8
C#CCN1CC(N(C)CCOC(=O)CSc2ccccc2)CS1(=O)=O (stereo not drawn)	-1.1	4.7	-0.5	-0.9	-4.7
Cc1ccc(NC(=O)CSc2nnc(-c3cccnc3)n2Cc2ccco2)c(C)c1	0.5	-3.1	-2.6	-1.4	0.1
COc1ccc(-c2cc3cc(OC)c(OC)cc3c(C)n2)cc1	0.6	11.3*	-0.1	-1.1	6.4
CC(C)c1nnc(NC(=O)c2cccc(-n3cnnn3)c2)s1	0.6	-2.4	-1.8	-1.6	1.9
Cc1ccsc1/C=N/Nc1ncc(Cl)cc1Cl	3.2	11.2*	3.5	0.1	5.8
COc1cc2sc(NC(=O)c3ccco3)nc2cc1Cl	1.9	11.6*	5.4	0.2	0.9
O=S(=O)(c1ccccc1)n1c(CN2CCOCC2)nc2ccccc21	-1.1	-2.7	1.0	-0.8	-2.7
COc1ccc(NC(=O)c2ccccc2O)c(OC)c1	2.8	9.4	5.8*	0.7	5.6
O=C(NC(=S)Nc1cccnc1Cl)c1ccco1	2.1	8.3	2.2	-0.6	1.6
O=C1N(c2ccccc2)CCN1c1ccccc1	1.9	10.7*	5.1	0.1	2.2
COc1ccc([N+](=O)[O-])cc1NC(=O)CSCc1ccc(Br)cc1	0.2	2.2	1.6	1.0*	5.3
O=C(Nc1ccccc1C(F)(F)F)c1cc2ccccc2o1	3.4	13.1*	4.2	0.5	2.4
Cc1ccc([N+](=O)[O-])cc1N=Cc1ccc(Br)s1	-0.3	-2.0	2.0	-1.4	0.7
O=C(NCCCc1ccccc1)c1ccc([N+](=O)[O-])cc1Cl	0.4	6.2	0.8	-0.8	1.1
Nc1c(C(=O)c2cccs2)oc2ccccc12	0.7	6.6	6.1*	-0.4	2.8
CC(=O)c1ccc(S(=O)(=O)Nc2cccc(S(=O)(=O)NC3=NCCC3)c2)cc1	0.4	-0.4	-1.4	-1.6	-2.3
Cc1ccc2c(c1)c(N=Nc1ccc([N+](=O)[O-])cc1)c(O)n2C	-0.1	-0.4	6.0*	-0.2	-2.9
COc1ccc(Cn2ccc3ccc(-c4ccc5ccn(Cc6ccc(OC)cc6)c5c4)cc32)cc1	-1.1	1.3	0.0	-0.1	-1.8
CCOP(=O)(OCC)C(NC(=O)Nc1ccc(Cl)cc1)C(=O)N(CC)CC (stereo not drawn)	0.2	2.6	0.1	1.5*	0.0
COC(=O)/C(=C\Nc1ccccc1N)c1ncc(C(F)(F)F)cc1Cl	4.3*	11.7*	5.7*	0.7	6.8
Cn1c(O)c(N=NC(=O)Cc2c[nH]c3ccccc23)c2ccccc21	-1.5	-3.7	0.2	-0.7	-1.8
SMILES	DAX1 StAR inh	hgDAF12 agonist	hcDAF12 agonist	ssDAF-12 act	SMARCA2 activ
Cc1cnc(-c2nnc(N(C)C(=O)c3cccnc3)s2)cn1	0.2	0.1	0.3	-0.1	4.7
CCOC(=O)[C@@]12CCC3=C1N(CCC3)C(=O)[C@H](CC(=O)N1CCC(c3ccccc3)CC1)C2	-2.4	0.3	-0.5	-0.4	-1.9
Nc1nc2ccc(Oc3ccccc3)cc2s1	1.3	11.6*	1.3	0.0	4.2
CCC1CCCN1Cn1cnc2c([nH]c3ccc(Cl)cc32)c1=O (stereo not drawn)	0.1	-0.8	0.8	0.1	9.7*
CCOC(=O)c1c(C)oc2c1c(C(c1ccncc1)N1CCOCC1)c(O)c1ccccc12 (stereo not drawn)	0.4	3.3	0.5	0.3	7.3
O=[N+]([O-])c1ccc(-c2ccc(/C=N/O)o2)cc1	-0.5	5.2	0.5	-1.2	-4.2
Cc1nc2ccc(NC(=O)c3sccc3C)cc2s1	2.0	12.1*	-0.1	-0.7	6.4
CC(C)c1ccc(-c2nc3c([nH]2)c(=O)n(C)c(=O)n3C)cc1	0.8	0.8	4.4	-0.2	-1.1
C[C@@H]1CCCN1c1ccc2c(c1)O[C@@H]1CCN(C1)S2(=O)=O	-1.8	-2.6	-2.1	-1.3	-2.2
CC(C)n1c(O)c(/C=C2\C=Nc3ccccc32)sc1=Nc1ccccc1	-0.1	-1.5	-0.6	-1.7	-1.1
C=C(C)[C@@H]1CC2=C(OC)C(CC=C(C)C)(CC=C(C)C)C(=O)C(C(=O)c3ccccc3)=C2O1	-0.2	-1.3	-1.6	-1.7	2.0
C#CCNC(=O)C[C@@H]1C[C@@]2(C(=O)OC)CCCCC=C2N(CCCCCCCC)C1=O	-0.6	0.2	0.2	-1.0	-1.6
COc1cccc(N2CCN(c3nc(C)c(C)c(=O)[nH]3)CC2)c1	-0.3	-0.3	-2.1	-1.1	-3.4
CCOC(=O)C1CCCN1C(=O)C1(NC(C)=O)CCCC1 (stereo not drawn)	0.2	12.4*	-0.8	-0.7	-2.2
C[C@@H](NS(=O)(=O)c1c(F)cccc1F)c1ccccc1	1.4	1.3	-2.1	-0.9	-4.7
O=C(COc1ccccc1F)NNC(=O)c1cccc(-n2cccc2)c1	1.1	0.7	6.3*	-1.1	-1.7
COC(=O)c1cc(NC(=O)/C=C/c2ccccc2)ccc1O	0.9	11.4*	0.7	-1.2	2.2
COc1ccc2nc(-c3ccccn3)[nH]c2c1	2.2	11.6*	5.1	0.5	3.0
Cc1c(-c2ccccc2)[nH]n2c(=O)c3c(nc12)CCCC3	2.5	10.5*	2.4	-0.5	5.1
CCc1c(-c2cccc(F)c2)ncn1CCc1ccccc1OC	-2.7	-3.8	-3.0	-1.6	-3.9
Cc1ccc(S(=O)(=O)NCC(=O)N2CCN(c3ccccn3)CC2)cc1C	-0.8	1.6	0.8	-1.2	-2.6
C/C(=N\Nc1nc2c(s1)CCCC2)c1ccc(Cl)cc1	0.5	5.8	6.3*	-0.1	2.2
Cc1cc(SCC(=O)c2ccccc2)nc(=O)[nH]1	1.6	5.6	5.5	-0.2	2.0
Cc1cc(C(=O)NNC(=O)c2cccc(Cl)c2)no1	0.2	0.9	0.1	-0.9	4.0
Cc1ccsc1/C=N/Nc1nc(=O)[nH]nc1C	2.0	15.7*	1.6	-0.1	-2.5
O=c1c2ccccc2oc2ccc(NCCCn3ccnc3)cc12	4.0*	11.2*	4.7	1.8*	4.7
Cc1n[nH]c(=S)n1/N=C/c1ccc(OCc2ccc(Cl)cc2)cc1	0.8	13.1*	2.3	-1.0	0.5
Cc1ccc(-c2nc3cccnc3s2)cc1NS(=O)(=O)c1cccs1	1.1	5.1	6.1*	0.5	-1.1
O=C(NC1CCCC1)C1c2ccccc2OCC(=O)N1Cc1ccc2c(c1)OCO2 (stereo not drawn)	-0.7	-2.0	-0.2	-0.5	-2.6
CC(C)C[C@@H]1COc2cc(F)ccc2S(=O)(=O)N1	-2.0	-2.2	0.1	-0.3	-3.3
